Each structure is given as a SMILES string. Values without a mark were called inactive. Results filed as inconclusive are left out. Calls of active or inactive are those of the source. Unless noted, the call rests on the fitted dose curve; in most records, active means well fitted curve in the direction sought with a large enough effect in the repeat runs; inconclusive means weak or mixed curves; inactive means no such curve, though single readings can be large; an effect the other way counts as inactive or inconclusive.

Potency, outcome and max activation data for six compounds are collected here from PubChem BioAssay (Tox21).

The target of test [1] is Thyrotropin receptor (Homo sapiens) (UniProt P16473). Briefly: qHTS assay to identify small molecule antagonists of the thyroid stimulating hormone receptor (TSHR) signaling pathway (AID 1259385; calls by dose curve; further: nearly all actives have a fitted effect of over 20% in size). The essentials:
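TSHR-HEK293 cells (800/well) plated 18 h, then compounds with Ro20-1724 and TSH at 1.5 ng/mL final, 30 min at room temperature. cAMP quantified by HTRF (cAMP-d2/anti-cAMP-cryptate, 1 h); 15 concentrations in triplicate.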
In general terms: qHTS replaces the single test concentration by a dilution series.

Test [2] can be described thus: qHTS assay to identify small molecule agonists of the estrogen receptor alpha (ER-alpha) signaling pathway in the presence of an antagonist - cell viability counter screen (AID 1259386).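 Further: series mostly up to about 92 µM; cells exposed to compounds for 22 h at 37 °C before the viability read; nearly all actives have a fitted effect of over 30% in size.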 The procedure, abridged: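 Cytotoxicity was measured in parallel with the ERE-luciferase agonist screen, in the same wells. The cells were VM7Luc4E2, which endogenously express ER-alpha, and treatment was with compounds plus 10.0nM ICI-182,780 for 22hr.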

For test [3], the target named is Progesterone receptor (Homo sapiens) (UniProt P06401). Briefly: qHTS assay to identify small molecule agonists of the progesterone receptor (PR) signaling pathway (AID 1346784; calls by dose curve; further: nearly all actives have a fitted effect of over 30% in size). The procedure, abridged: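 PR-UAS-bla HEK 293T cells carrying a UAS-driven beta-lactamase reporter were seeded in medium with 2% charcoal-stripped FBS, preincubated 6 hr at 37C, then exposed to compounds in DMSO for 16 hr; agonism was read by LiveBLAzer B/G FRET fluorescence.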

Test [4] can be described thus: qHTS assay to identify small molecule antagonists of the progesterone receptor (PR) signaling pathway - cell viability counter screen (AID 1346798). Further: series mostly up to about 92 µM; nearly all actives have a fitted effect of over 50% in size. The essentials:
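PR-UAS-bla HEK293T cells in medium with 2% charcoal-stripped FBS were treated with compounds plus R5020 for 16 hr at 37C. Cell viability was then read by CellTiter-Glo luminescence after 30 min at room temperature in the same wells.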

Test [5] can be described thus: qHTS assay to identify small molecule agonists of the progesterone receptor (PR) signaling pathway - cell viability counter screen (AID 1346799; calls by dose curve; further: nearly all actives have a fitted effect of over 45% in size). The procedure, abridged:
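PR-UAS-bla HEK293T cells, 3,000 per well in medium with 2% charcoal-stripped FBS, were preincubated 6 hr at 37C, then exposed to compounds for 16 hr; viability was read as CellTiter-Glo luminescence after 30 min at room temperature.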

A short description of test [6]: qHTS assay to identify small molecule antagonists of the TGF-beta/Smad signaling pathway - cell viability counter screen (AID 1346824). Further: nearly all actives have a fitted effect of over 50% in size. The essentials: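 SBE-bla HEK 293T cells, incubated overnight, then compound plus 0.25 ng/mL TGF-beta1 (stock added) for 5 hr at 37 C. Viability was read in the same wells by CellTiter-Glo luminescence after 30 min at room temperature.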

A short description of test [7]: qHTS assay to identify small molecule agonists of the TGF-beta/Smad signaling pathway - cell viability counter screen (AID 1346829). Further: top concentration of the series differs between compounds; nearly all actives have a fitted effect of over 45% in size. The essentials:
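Tox21 qHTS format: SBE-bla HEK 293T cells treated with DMSO-dissolved compounds for 5 hr; CellTiter-Glo luminescence after 30 min at room temperature.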

Test [8] in a line: qHTS assay to identify small molecule agonists of the TGF-beta/Smad signaling pathway (AID 1346859; active means well fitted activation curve with a large enough effect in the signal ratio in the repeat runs, not every such curve was filed as active; the % refers to the signal ratio; further: series mostly up to about 77 µM). The essentials: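 HEK 293T cells stably carrying a beta-lactamase reporter driven by the Smad binding element were seeded overnight, exposed to DMSO-dissolved compounds for 5 hr at 37 C, 5% CO2, then loaded with FRET substrate for 2 hr at room temperature.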
For test [9], the target named is Thyrotropin-releasing hormone receptor (Homo sapiens) (UniProt P34981). Nature of the test: qHTS assay to identify small molecule antagonists of the thyrotropin-releasing hormone receptor (TRHR) signaling pathway (AID 1346877; active means well fitted inhibition curve with a large enough effect in the repeat runs, not every such curve was filed as active; further: series mostly up to about 51 µM). The procedure, abridged: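 Antagonism is measured as suppression of the calcium response to 1 nM TRH in TRHR-HEK293 cells that have been dye-loaded for 2 h at 37 °C after overnight plating. Each compound is tested at 15 concentrations in triplicate.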

Test [10] shares this target. Briefly: qHTS assay to identify small molecule agonists of the thyrotropin-releasing hormone receptor (TRHR) signaling pathway (AID 1346891; calls by dose curve; further: series mostly up to about 58 µM). The essentials: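 TRHR-expressing HEK293 cells were plated 18 h at 37 °C/5% CO2, loaded with calcium dye 2 h at 37 °C, then given compound in DMSO; fluorescence was read kinetically for 3 min at 1 s intervals.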
Test [11] is described as follows: Human pregnane X receptor (PXR) small molecule agonists, qHTS cell viability counter screen (AID 1346977). Further: nearly all actives have a fitted effect of over 50% in size. The essentials: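 PXR-Luc HepG2 cells in medium with 5% charcoal-stripped FBS were pre-incubated 5hr, then exposed to compounds for 24hr at 37C. Viability was read in the same wells by CellTiter-Fluor fluorescence, reagent added after 23hr with a 1hr incubation.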

A short description of test [12]: Caspase-3/7 induction in HepG2 cells by small molecules, qHTS assay (AID 1346978). Further: nearly all actives have a fitted effect of over 15% in size. The procedure, abridged: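 Wild-type HepG2 cells, 2,000/well, settled 5 hr at 37 C and 5% CO2, then compound-treated for 17 hr; caspase-3/7 activity read by luminescent Caspase-Glo 3/7 after 30 min at room temperature.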
Test [13] in a line: Caspase-3/7 induction in CHO-K1 cells by small molecules, qHTS cell viability counter screen (AID 1346979). Further: nearly all actives have a fitted effect of over 35% in size. The procedure, abridged:
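Wild-type CHO-K1 cells were seeded at 1,500 per well, rested 5hr at 37 C, then exposed to compounds in DMSO. After 16hr, CellTiter-Fluor reagent was added and fluorescence read 1hr later as the viability measure.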

The nature of test [14]: Caspase-3/7 induction in CHO-K1 cells by small molecules, qHTS assay (AID 1346980). Further: nearly all actives have a fitted effect of over 15% in size. The essentials:
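Wild-type CHO-K1 cells exposed to compounds for 17hr at 37 C, 5% CO2. Caspase-3/7 activity then measured by Caspase-Glo 3/7 luminescence after 30min at room temperature.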

Test [15] is described as follows: Caspase-3/7 induction in HepG2 cells by small molecules, qHTS cell viability counter screen (AID 1346981). Further: series mostly up to about 92 µM; nearly all actives have a fitted effect of over 30% in size. The essentials: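 Cell viability is measured as a cytotoxicity counter screen alongside the Caspase-Glo 3/7 readout in identical wells. Wild-type HepG2 cells are treated with test compounds for 16 hr at 37 C before CellTiter-Fluor addition and a 1-hr incubation.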

In test [16] the target is Nuclear receptor subfamily 1 group I member 2 (Homo sapiens) (UniProt O75469). Nature of the test: Human pregnane X receptor (PXR) small molecule agonists, qHTS assay (AID 1346982). Further: nearly all actives have a fitted effect of over 35% in size. Further: potency means the concentration at half of the fitted maximal effect. The essentials:
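Cells: HepG2 stably carrying PXR-Luc. Medium held 5% charcoal-stripped FBS. Compounds in DMSO added after 5 hr plating, incubated 24 hr, then luminescence quantified with ONE-Glo.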

Test [17] deals with Progesterone receptor (Homo sapiens) (UniProt P06401). Briefly: qHTS assay to identify small molecule antagonists of the progesterone receptor (PR) signaling pathway (AID 1346795; active means well fitted inhibition curve with a large enough effect in the signal ratio in the repeat runs, not every such curve was filed as active; the % refers to the signal ratio). The procedure, abridged: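 PR-UAS-bla HEK293T cells carrying a UAS-driven beta-lactamase reporter were plated in medium with 2% charcoal-stripped FBS and rested 6 hr at 37C. Compounds were added with 1 nM R5020 (final) for 16 hr, then FRET substrate loaded 2 hr at room temperature.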

Test [18] has as its target Nuclear receptor subfamily 1 group I member 2 (Homo sapiens) (UniProt O75469). Nature of the test: CYP3A4 induction through human pregnane X receptor (PXR) by small molecules, qHTS assay (AID 1346984). Further: nearly all actives have a fitted effect of over 40% in size. Further: potency means the concentration at half of the fitted maximal effect. The procedure, abridged:
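Quantitative HTS in DPX-2 cells, i.e. HepG2 transfected with PXR response element and CYP3A4-promoter luciferase. Compounds in DMSO incubated 24hr at 37C; then P450-Glo CYP3A4 substrate, 3uM final, 3hr; One-Glo luminescence.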

For test [19] the target is unchanged. Briefly: Human pregnane X receptor (PXR) activation by small molecules, qHTS assay (AID 1346985). Further: nearly all actives have a fitted effect of over 40% in size. Further: potency means the concentration at half of the fitted maximal effect. The procedure, abridged:
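DPX-2 cells (HepG2 co-transfected with a PXR response element and a CYP3A4-promoter luciferase construct) were seeded at 2,000 per well, rested 5 hr at 37C, then exposed to DMSO-dissolved compounds for 24 hr. Activation was read as luciferase luminescence.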

Test [20] concerns the target Nuclear receptor subfamily 1 group I member 2 (Rattus norvegicus) (UniProt Q9R1A7). Briefly: Rat pregnane X receptor (rPXR) activation by small molecules, qHTS assay (AID 1346983). Further: nearly all actives have a fitted effect of over 20% in size. Further: potency means the concentration at half of the fitted maximal effect. Particulars: rPXR luciferase reporter cells, One-Glo luminescence, 24 h; max activation: hits give high values. The procedure, abridged: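 Cell-based rPXR activation assay: rPXR cells, 2,000 per well, rested 5hr at 37 C, then exposed to compounds in DMSO for 24 hr at 37 C. Luciferase activity read by One-Glo luminescence after 30 min at room temperature.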
On the % scale 0 is the no-effect control and ±100 the full control effect.

Sequence of Progesterone receptor (Homo sapiens) (P06401 whole entry, looked up): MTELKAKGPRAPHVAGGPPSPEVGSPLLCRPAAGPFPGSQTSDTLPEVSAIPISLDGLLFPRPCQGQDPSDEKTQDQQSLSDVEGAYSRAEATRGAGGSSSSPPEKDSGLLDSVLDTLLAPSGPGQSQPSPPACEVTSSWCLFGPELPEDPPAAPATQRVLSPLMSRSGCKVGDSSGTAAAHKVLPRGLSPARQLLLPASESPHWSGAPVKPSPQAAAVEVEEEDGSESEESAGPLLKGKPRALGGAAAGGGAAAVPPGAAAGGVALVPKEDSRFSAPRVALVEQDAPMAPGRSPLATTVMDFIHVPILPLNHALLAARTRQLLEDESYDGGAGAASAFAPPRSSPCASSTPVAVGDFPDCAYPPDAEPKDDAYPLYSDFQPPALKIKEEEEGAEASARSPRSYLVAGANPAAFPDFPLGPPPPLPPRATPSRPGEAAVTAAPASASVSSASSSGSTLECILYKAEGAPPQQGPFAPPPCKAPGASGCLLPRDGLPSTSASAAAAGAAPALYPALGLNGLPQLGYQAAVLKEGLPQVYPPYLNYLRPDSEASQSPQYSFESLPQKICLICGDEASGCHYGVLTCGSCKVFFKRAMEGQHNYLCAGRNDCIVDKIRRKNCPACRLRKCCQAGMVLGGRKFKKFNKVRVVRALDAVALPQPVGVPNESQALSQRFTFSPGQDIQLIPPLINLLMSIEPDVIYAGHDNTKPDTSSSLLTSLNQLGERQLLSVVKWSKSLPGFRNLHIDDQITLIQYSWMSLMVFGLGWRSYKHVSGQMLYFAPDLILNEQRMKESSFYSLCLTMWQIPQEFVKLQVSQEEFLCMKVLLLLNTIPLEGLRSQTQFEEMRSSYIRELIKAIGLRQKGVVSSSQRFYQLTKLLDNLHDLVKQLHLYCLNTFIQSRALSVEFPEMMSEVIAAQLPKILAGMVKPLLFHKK
Sequence of Thyrotropin-releasing hormone receptor (Homo sapiens) (P34981 whole entry, looked up): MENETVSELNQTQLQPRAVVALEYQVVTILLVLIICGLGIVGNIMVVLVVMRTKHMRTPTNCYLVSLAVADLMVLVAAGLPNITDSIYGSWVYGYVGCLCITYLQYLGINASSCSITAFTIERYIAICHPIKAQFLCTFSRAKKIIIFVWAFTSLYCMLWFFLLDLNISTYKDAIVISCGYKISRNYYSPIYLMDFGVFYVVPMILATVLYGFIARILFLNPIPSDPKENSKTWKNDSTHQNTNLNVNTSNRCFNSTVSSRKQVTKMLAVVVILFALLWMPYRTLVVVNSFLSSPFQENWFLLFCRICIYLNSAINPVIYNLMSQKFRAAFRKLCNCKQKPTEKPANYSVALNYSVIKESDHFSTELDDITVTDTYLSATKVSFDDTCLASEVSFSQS
Sequence of Thyrotropin receptor (Homo sapiens) (P16473 whole entry, looked up): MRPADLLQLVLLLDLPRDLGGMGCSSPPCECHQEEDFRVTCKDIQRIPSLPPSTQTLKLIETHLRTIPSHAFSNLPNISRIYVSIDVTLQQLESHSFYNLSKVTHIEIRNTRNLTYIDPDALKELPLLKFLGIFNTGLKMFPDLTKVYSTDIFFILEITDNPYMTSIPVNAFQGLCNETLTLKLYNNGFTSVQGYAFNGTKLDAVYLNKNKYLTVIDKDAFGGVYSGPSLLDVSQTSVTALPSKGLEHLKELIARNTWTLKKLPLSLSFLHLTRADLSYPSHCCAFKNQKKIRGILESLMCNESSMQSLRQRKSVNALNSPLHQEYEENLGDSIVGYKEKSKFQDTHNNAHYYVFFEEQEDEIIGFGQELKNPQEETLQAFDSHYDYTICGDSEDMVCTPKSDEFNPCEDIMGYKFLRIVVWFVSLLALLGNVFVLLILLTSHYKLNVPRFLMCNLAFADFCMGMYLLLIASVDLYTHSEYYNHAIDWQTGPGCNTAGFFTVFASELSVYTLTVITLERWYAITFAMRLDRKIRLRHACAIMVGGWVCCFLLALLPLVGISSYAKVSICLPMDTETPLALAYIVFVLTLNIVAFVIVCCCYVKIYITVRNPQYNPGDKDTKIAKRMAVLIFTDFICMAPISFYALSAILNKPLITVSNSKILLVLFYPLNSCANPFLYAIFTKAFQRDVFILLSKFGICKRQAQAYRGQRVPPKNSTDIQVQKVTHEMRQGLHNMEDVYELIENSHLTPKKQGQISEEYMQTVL
Sequence of Nuclear receptor subfamily 1 group I member 2 (Homo sapiens) (O75469 whole entry, looked up): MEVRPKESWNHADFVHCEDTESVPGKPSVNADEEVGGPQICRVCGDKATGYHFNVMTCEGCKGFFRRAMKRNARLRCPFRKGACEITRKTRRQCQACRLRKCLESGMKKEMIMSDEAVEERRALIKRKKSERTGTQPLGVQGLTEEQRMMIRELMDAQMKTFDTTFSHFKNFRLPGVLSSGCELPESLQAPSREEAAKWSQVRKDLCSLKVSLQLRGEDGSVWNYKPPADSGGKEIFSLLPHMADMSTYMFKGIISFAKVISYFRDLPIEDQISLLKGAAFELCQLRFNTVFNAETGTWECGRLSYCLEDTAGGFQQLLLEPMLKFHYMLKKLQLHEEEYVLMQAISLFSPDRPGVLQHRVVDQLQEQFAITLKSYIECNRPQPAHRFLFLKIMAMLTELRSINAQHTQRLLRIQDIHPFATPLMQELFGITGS
Sequence of Nuclear receptor subfamily 1 group I member 2 (Rattus norvegicus) (Q9R1A7 whole entry, looked up): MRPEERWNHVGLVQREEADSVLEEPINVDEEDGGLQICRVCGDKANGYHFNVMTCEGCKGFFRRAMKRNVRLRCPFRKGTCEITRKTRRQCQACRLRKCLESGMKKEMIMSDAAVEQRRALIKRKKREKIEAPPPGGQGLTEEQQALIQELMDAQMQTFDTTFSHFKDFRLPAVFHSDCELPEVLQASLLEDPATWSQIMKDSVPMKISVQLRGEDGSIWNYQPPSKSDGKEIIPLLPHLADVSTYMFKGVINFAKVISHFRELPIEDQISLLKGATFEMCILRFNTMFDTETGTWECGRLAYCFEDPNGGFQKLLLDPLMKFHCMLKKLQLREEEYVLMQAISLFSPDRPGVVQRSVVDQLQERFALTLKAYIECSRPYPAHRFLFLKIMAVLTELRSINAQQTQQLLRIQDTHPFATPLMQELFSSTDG

Take `CCCC(=O)C(=O)O`: the Potency entry in test [1], in [2], in test [3], in [4], in [5] and in test [6] was “inactive” throughout. Also, the Potency entry in test [7], in test [8], in [10], in [11], in test [12] and in test [13] was “inactive” throughout. Moreover, the Potency result in [14], in [15] and in test [16] was “inactive” in each case. For the same compound, in test [9], the compound was called inactive.
Take `O=C(O)c1cccc(-c2noc(-c3ccccc3F)n2)c1`: the Potency result in test [1], in test [2], in test [3], in test [17], in test [10] and in [11] was “inactive” throughout. The Potency entry in [12], in test [13], in test [14], in test [15], in [18] and in [19] was “inactive” in each case. In addition, in [9], the compound was called inactive. For the same compound, in test [16], the Potency is 0.006 µM (active).
Consider `CO[C@]1(NC(=O)CSC(F)F)C(=O)N2C(C(=O)O)=C(CSc3nnnn3CCO)CO[C@H]21`, for which the Potency entry in [1], in test [2], in [3], in test [4], in [5] and in test [6] was “inactive” throughout. The Potency entry in test [7], in test [8], in [10], in test [11], in test [12] and in test [13] was “inactive” in each case. For the same compound, the Potency entry in test [14] and in test [15] was “inactive” each time. Also, in test [9], the call was inactive.
Consider `CC(C)=CC(=O)C=C(C)C`, for which the Potency result in [1], in [2], in test [3], in test [17], in test [5] and in test [6] was “inactive” in each case. The Potency result in test [7], in test [8], in test [10], in test [11], in [12] and in [13] was “inactive” throughout. For the same compound, the Potency result in [14], in [15] and in test [16] was “inactive” in each case. In addition, the result in test [9] was inactive.
Turning to `C/C=C(/C(=C/C)c1ccc(O)cc1)c1ccc(O)cc1`, the Potency entry in [1], in test [2], in [3], in [4], in [6] and in test [7] was “inactive” in each case. The Potency result in test [8], in [10], in [11], in test [14], in test [16] and in test [18] was “inactive” in each case. For the same compound, the Potency entry in test [19] is “inactive”. Also, the call in test [9] was inactive. Also, the max activation in test [20] was 0.107%.
For `O=C1c2ccccc2C(=O)C1c1ccc(Br)cc1`, the Potency entry in test [1], in [2], in test [3], in test [4], in test [6] and in test [7] was “inactive” each time. Also, the Potency entry in test [8], in test [10], in [11], in test [12], in test [13] and in test [14] was “inactive” each time. Besides, the Potency entry in test [15] was “inactive”. Besides, the call in test [9] was inactive. For the same compound, the Potency in [20] is 11.2 µM (active); in test [18], 25.1 µM (active); in [19], 7.08 µM (active).
